# Measurements from PMC5540273 (PLoS ONE, 2017).
# Values joined by “and” are separate entries in the source; they are usually repeats but may differ in a detail not shown here. Identical values can stand only once. Like-named read-outs stand apart in the source and are kept apart here.
# How the values were obtained:
# [1] = test system: CAMK1B; conditions: n = 1
# [2] = test system: CAMK1D; conditions: n = 1
# [3] = test system: CAMK1G; conditions: n = 1
# [4] = test system: CAMK1; conditions: n = 1
# [5] = test system: CAMK2A; conditions: concentration: 1 μM, replicates: in singlicate; n = 1
# [6] = test system: CAMK2B; conditions: concentration: 1 μM, replicates: in singlicate; n = 1
# [7] = test system: CAMK2D; conditions: n = 1
# [8] = test system: CAMK2G; conditions: n = 1
# [9] = test system: CAMK4; conditions: concentration: 1 μM, replicates: in singlicate; n = 1
# [10] = test system: CAMKK1; conditions: concentration: 1 μM, replicates: in singlicate; n = 1
# [11] = test system: CAMKK2; conditions: n = 1
# [12] = test system: CASK; conditions: n = 1
# [13] = test system: T1, CDC2L1; conditions: n = 1
# T1 construct: gene CDK11B
# [14] = test system: CDC2L2; conditions: n = 1
# [15] = test system: T2, CDC2L5; conditions: concentration: 1 μM, replicates: in singlicate; n = 1
# T2 construct: gene CDK13
# [16] = test system: T3, CDK11; conditions: n = 1
# T3 construct: gene CDK19
# [17] = test system: CDK2; conditions: n = 1
# [18] = test system: CDK3; conditions: n = 1
# [19] = test system: CDK4-cyclinD1; conditions: concentration: 1 μM, replicates: in singlicate; n = 1
# [20] = test system: CDK4-cyclinD3; conditions: n = 1
# [21] = concentration: 1 μM, replicates: in singlicate
# [22] = concentration: 1 μM,replicates: in singlicate, 1 µM
# 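Note: KINOMEscan kinase panel screen.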
compound,measurement,setting,value
COc1cccc(-c2cc(-c3c[nH]nc3-c3ccccn3)ccn2)c1 [GW680338],%Inh,[1]; [21],22%
same,%Inh,[2]; [21],14%
same,%Inh,[3]; [21],0%
same,%Inh,[4]; [21],0%
same,%Inh,[5],0%
same,%Inh,[6],0%
same,%Inh,[7]; [21],16%
same,%Inh,[8]; [21],15%
same,%Inh,[9],0%
same,%Inh,[10],0%
same,%Inh,[11]; [21],9%
same,%Inh,[12]; [21],18%
same,%Inh,[13]; [21],0%
same,%Inh,[14]; [21],9%
same,%Inh,[15],0%
same,%Inh,[16]; [21],10%
same,%Inh,[17]; [21],0%
same,%Inh,[18]; [21],6%
same,%Inh,[19],58%
same,%Inh,[20]; [21],0%
COc1ccc(CNC(=O)NC2CCN(c3ccnc(Nc4cc(OC)c(OC)c(OC)c4)n3)C2)cc1 (centres unmarked) [GSK1379748],%Inh,[1]; [21],2%
same,%Inh,[2]; [21],15%
same,%Inh,[3]; [21],8%
same,%Inh,[4]; [21],28%
same,%Inh,[5],0%
same,%Inh,[6],0%
same,%Inh,[7]; [21],16%
same,%Inh,[8]; [21],17%
same,%Inh,[9],0%
same,%Inh,[10],8%
same,%Inh,[11]; [21],12%
same,%Inh,[12]; [21],10%
same,%Inh,[13]; [21],0%
same,%Inh,[14]; [21],14%
same,%Inh,[15],0%
same,%Inh,[16]; [21],2%
same,%Inh,[17]; [21],0%
same,%Inh,[18]; [21],0%
same,%Inh,[19],6%
same,%Inh,[20]; [21],0%
COc1ccc2nc(-c3cccc(C)n3)nc(Nc3ccncc3)c2c1 [GSK204919],%Inh,[1]; [21],0%
same,%Inh,[2]; [21],2%
same,%Inh,[3]; [21],0%
same,%Inh,[4]; [21],5%
same,%Inh,[5],0%
same,%Inh,[6],0%
same,%Inh,[7]; [21],0%
same,%Inh,[8]; [21],3%
same,%Inh,[9],0%
same,%Inh,[10],0%
same,%Inh,[11]; [21],0%
same,%Inh,[12]; [21],23%
same,%Inh,[13]; [21],0%
same,%Inh,[14]; [21],0%
same,%Inh,[15],0%
same,%Inh,[16]; [21],0%
same,%Inh,[17]; [21],0%
same,%Inh,[18]; [21],0%
same,%Inh,[19],0%
same,%Inh,[20]; [21],0%
Cc1cc(-c2ccc3c(c2)CC[C@@H](N[C@@H](C)c2ccccc2)C3)cnc1N.Cl [GW412617],%Inh,[1]; [21],4%
same,%Inh,[2]; [21],13%
same,%Inh,[3]; [21],100%
same,%Inh,[4]; [21],23%
same,%Inh,[5],0%
same,%Inh,[6],0%
same,%Inh,[7]; [21],97.6%
same,%Inh,[8]; [21],21%
same,%Inh,[9],18%
same,%Inh,[10],12%
same,%Inh,[11]; [21],23%
same,%Inh,[12]; [21],0%
same,%Inh,[13]; [21],0%
same,%Inh,[14]; [21],2%
same,%Inh,[15],0%
same,%Inh,[16]; [21],40%
same,%Inh,[17]; [21],12%
same,%Inh,[18]; [21],6%
same,%Inh,[19],0%
same,%Inh,[20]; [21],0%
Cn1ccc2ncnc(Oc3ccc(Nc4nc5ccccc5[nH]4)cc3)c21,%Inh,[1]; [21],0%
same,%Inh,[2]; [21],0%
same,%Inh,[3]; [21],0%
same,%Inh,[4]; [21],0%
same,%Inh,[5],7%
same,%Inh,[6],5%
same,%Inh,[7]; [21],2%
same,%Inh,[8]; [21],0%
same,%Inh,[9],0%
same,%Inh,[10],14%
same,%Inh,[11]; [21],22%
same,%Inh,[12]; [21],0%
same,%Inh,[13]; [21],0%
same,%Inh,[14]; [21],1%
same,%Inh,[15],0%
same,%Inh,[16]; [21],6%
same,%Inh,[17]; [21],6%
same,%Inh,[18]; [21],0%
same,%Inh,[19],0%
same,%Inh,[20]; [21],0%
Cl.NC(=O)c1cccc(Nc2nccc(Nc3ccc(Oc4cccc(Cl)c4)c(Cl)c3)n2)c1 [GW659008],%Inh,[1]; [21],0%
same,%Inh,[2]; [21],17%
same,%Inh,[3]; [21],9%
same,%Inh,[4]; [21],25%
same,%Inh,[5],0%
same,%Inh,[6],0%
same,%Inh,[7]; [21],5%
same,%Inh,[8]; [21],16%
same,%Inh,[9],0%
same,%Inh,[10],0%
same,%Inh,[11]; [21],0%
same,%Inh,[12]; [21],7%
same,%Inh,[13]; [21],0%
same,%Inh,[14]; [21],13%
same,%Inh,[15],0%
same,%Inh,[16]; [21],8%
same,%Inh,[17]; [21],0%
same,%Inh,[18]; [21],24%
same,%Inh,[19],0%
same,%Inh,[20]; [21],0%
CSc1nn2c(=O)cc(N3CCOCC3)nc2n1Cc1cccc(C(F)(F)F)c1C [GSK2363608],%Inh,[1]; [22],31% and 0%
same,%Inh,[2]; [22],9% and 19%
same,%Inh,[3]; [22],0% and 11%
same,%Inh,[4]; [22],1% and 13%
same,%Inh,[5],0%
same,%Inh,[6],0%
same,%Inh,[7]; [22],2% and 19%
same,%Inh,[8]; [22],0% and 15%
same,%Inh,[9],0%
same,%Inh,[10],0%
same,%Inh,[11]; [22],14% and 0%
same,%Inh,[12]; [22],19% and 16%
same,%Inh,[13]; [22],3% and 0%
same,%Inh,[14]; [22],25% and 0%
same,%Inh,[15],0%
same,%Inh,[16]; [22],5% and 35%
same,%Inh,[17]; [22],6% and 0%
same,%Inh,[18]; [22],17% and 0%
same,%Inh,[19],0%
same,%Inh,[20]; [22],6% and 0%
Cc1ccc(C(=O)Nc2ccc(Nc3ccnc4cc(-c5ccccn5)ccc34)cc2O)cc1.Cl [GW440146],%Inh,[1]; [21],13%
same,%Inh,[2]; [21],20%
same,%Inh,[3]; [21],0%
same,%Inh,[4]; [21],39%
same,%Inh,[5],0%
same,%Inh,[6],0%
same,%Inh,[7]; [21],0%
same,%Inh,[8]; [21],8%
same,%Inh,[9],0%
same,%Inh,[10],0%
same,%Inh,[11]; [21],0%
same,%Inh,[12]; [21],3%
same,%Inh,[13]; [21],0%
same,%Inh,[14]; [21],11%
same,%Inh,[15],0%
same,%Inh,[16]; [21],0%
same,%Inh,[17]; [21],0%
same,%Inh,[18]; [21],5%
same,%Inh,[19],16%
same,%Inh,[20]; [21],0%
CN(C)CCN(C)C(=O)c1cc(-c2ccncc2)c(-c2ccc(Cl)c(O)c2)o1.Cl.Cl [SB-710397],%Inh,[1]; [21],6%
same,%Inh,[2]; [21],13%
same,%Inh,[3]; [21],0%
same,%Inh,[4]; [21],10%
same,%Inh,[5],0%
same,%Inh,[6],0%
same,%Inh,[7]; [21],0%
same,%Inh,[8]; [21],1%
same,%Inh,[9],0%
same,%Inh,[10],0%
same,%Inh,[11]; [21],0%
same,%Inh,[12]; [21],29%
same,%Inh,[13]; [21],0%
same,%Inh,[14]; [21],0%
same,%Inh,[15],0%
same,%Inh,[16]; [21],15%
same,%Inh,[17]; [21],0%
same,%Inh,[18]; [21],20%
same,%Inh,[19],23%
same,%Inh,[20]; [21],9%
CN1C(=O)C(Nc2ccc(Cl)c(C(=O)O)c2)=C(c2ccc(Cl)cc2)C1=O [SB-404290],%Inh,[1]; [21],0%
same,%Inh,[2]; [21],17%
same,%Inh,[3]; [21],100%
same,%Inh,[4]; [21],22%
same,%Inh,[5],17%
same,%Inh,[6],0%
same,%Inh,[7]; [21],0%
same,%Inh,[8]; [21],18%
same,%Inh,[9],0%
same,%Inh,[10],0%
same,%Inh,[11]; [21],0%
same,%Inh,[12]; [21],3%
same,%Inh,[13]; [21],0%
same,%Inh,[14]; [21],0%
same,%Inh,[15],1%
same,%Inh,[16]; [21],0%
same,%Inh,[17]; [21],13%
same,%Inh,[18]; [21],6%
same,%Inh,[19],0%
same,%Inh,[20]; [21],0%
